From ChEMBL document CHEMBL1961873, “Compounds: GSK PKIS; Assays: Nanosyn kinase panel” (2012)
“And” between values parts separate entries of the source, which are not always exact repeats. Equal values may be shown once.

What was measured:
[1] = molecular target: Protein kinase C gamma type (Homo sapiens) (UniProt P05129); conditions: at 1 µM;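 note: each value is an averaged percent inhibition of the enzyme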
[2] = molecular target: T1, Protein kinase C iota type (Homo sapiens) (UniProt P41743); conditions: at 0.1 µM
T1 sequence (whole entry): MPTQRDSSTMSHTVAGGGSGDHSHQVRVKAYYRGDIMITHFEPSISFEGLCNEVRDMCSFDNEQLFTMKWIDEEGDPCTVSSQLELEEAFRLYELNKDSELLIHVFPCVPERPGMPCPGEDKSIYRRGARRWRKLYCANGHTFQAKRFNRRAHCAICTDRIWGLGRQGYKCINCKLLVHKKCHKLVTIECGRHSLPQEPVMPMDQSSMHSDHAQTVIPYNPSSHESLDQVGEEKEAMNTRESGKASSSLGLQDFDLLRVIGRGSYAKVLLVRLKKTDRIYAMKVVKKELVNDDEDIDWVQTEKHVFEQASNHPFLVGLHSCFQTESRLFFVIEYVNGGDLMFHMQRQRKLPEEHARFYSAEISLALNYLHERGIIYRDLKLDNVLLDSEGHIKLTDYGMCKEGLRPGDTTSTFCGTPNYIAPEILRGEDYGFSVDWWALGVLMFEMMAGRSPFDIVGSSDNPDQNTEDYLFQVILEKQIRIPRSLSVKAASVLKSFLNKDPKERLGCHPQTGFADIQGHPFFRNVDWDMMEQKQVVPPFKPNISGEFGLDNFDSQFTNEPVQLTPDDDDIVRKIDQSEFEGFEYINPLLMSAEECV

[3] = molecular target: T1, Protein kinase C iota type (Homo sapiens); conditions: at 1 µM
[4] = molecular target: Protein kinase C theta type (Homo sapiens) (UniProt Q04759); conditions: at 0.1 µM
[5] = molecular target: Protein kinase C theta type (Homo sapiens) (UniProt Q04759); conditions: at 1 µM
[6] = molecular target: Protein kinase C beta type (Homo sapiens) (UniProt P05771); conditions: at 0.1 µM
[7] = molecular target: Protein kinase C beta type (Homo sapiens) (UniProt P05771); conditions: at 1 µM
[8] = molecular target: T2, Serine/threonine-protein kinase D1 (Homo sapiens) (UniProt Q15139); conditions: at 0.1 µM
T2 sequence (whole entry): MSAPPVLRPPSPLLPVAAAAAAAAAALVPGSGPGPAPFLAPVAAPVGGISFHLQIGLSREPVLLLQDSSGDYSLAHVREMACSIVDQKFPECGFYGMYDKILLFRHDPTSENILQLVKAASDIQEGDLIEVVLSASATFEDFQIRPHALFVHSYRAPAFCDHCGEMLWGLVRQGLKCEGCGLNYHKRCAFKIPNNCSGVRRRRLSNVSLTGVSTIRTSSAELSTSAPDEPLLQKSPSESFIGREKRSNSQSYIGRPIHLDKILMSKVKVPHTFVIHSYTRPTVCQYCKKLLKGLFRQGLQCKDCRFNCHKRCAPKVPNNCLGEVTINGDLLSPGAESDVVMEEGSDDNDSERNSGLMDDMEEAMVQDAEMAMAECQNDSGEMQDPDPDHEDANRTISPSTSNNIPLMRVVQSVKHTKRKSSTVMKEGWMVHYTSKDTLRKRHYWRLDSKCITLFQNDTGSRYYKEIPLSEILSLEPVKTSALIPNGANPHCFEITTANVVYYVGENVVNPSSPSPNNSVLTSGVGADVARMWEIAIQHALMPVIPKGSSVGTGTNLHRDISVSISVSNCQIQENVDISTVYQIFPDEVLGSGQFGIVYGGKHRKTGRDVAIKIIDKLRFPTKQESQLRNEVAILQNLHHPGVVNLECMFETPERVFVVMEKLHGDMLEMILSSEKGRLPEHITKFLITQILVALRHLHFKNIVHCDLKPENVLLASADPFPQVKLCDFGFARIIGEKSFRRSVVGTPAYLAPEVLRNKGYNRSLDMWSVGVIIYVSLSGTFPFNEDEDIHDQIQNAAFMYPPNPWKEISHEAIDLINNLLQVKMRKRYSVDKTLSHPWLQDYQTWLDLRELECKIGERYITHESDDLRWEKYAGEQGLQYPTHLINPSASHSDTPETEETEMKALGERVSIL

[9] = molecular target: T2, Serine/threonine-protein kinase D1 (Homo sapiens); conditions: at 1 µM
[10] = molecular target: T3, Serine/threonine-protein kinase D2 (Homo sapiens) (UniProt Q9BZL6); conditions: at 0.1 µM
T3 sequence (whole entry): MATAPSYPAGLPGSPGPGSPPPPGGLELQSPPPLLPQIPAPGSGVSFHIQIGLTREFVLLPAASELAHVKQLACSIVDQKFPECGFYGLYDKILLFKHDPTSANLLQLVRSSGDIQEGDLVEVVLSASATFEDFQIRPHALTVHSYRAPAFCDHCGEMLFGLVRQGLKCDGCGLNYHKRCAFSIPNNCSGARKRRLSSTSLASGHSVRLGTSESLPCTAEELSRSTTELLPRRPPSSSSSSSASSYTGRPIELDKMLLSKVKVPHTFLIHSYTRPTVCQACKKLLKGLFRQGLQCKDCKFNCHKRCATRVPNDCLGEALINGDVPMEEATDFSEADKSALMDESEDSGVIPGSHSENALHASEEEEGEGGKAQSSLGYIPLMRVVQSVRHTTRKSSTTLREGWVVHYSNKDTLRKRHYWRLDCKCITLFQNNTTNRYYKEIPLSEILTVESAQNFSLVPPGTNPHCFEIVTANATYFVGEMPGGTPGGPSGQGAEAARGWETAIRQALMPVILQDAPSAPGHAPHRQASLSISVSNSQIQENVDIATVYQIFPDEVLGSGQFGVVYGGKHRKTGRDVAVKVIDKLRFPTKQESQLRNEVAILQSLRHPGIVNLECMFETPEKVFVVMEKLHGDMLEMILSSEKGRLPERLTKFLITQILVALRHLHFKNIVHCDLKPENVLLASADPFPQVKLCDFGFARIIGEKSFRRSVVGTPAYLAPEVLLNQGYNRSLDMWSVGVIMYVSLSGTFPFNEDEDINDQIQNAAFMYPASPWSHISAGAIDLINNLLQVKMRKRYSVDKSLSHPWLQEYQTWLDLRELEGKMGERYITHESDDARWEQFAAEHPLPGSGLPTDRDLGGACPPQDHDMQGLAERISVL

[11] = molecular target: T3, Serine/threonine-protein kinase D2 (Homo sapiens); conditions: at 1 µM
[12] = molecular target: T4, Serine/threonine-protein kinase D3 (Homo sapiens) (UniProt O94806); conditions: at 0.1 µM
T4 sequence (whole entry): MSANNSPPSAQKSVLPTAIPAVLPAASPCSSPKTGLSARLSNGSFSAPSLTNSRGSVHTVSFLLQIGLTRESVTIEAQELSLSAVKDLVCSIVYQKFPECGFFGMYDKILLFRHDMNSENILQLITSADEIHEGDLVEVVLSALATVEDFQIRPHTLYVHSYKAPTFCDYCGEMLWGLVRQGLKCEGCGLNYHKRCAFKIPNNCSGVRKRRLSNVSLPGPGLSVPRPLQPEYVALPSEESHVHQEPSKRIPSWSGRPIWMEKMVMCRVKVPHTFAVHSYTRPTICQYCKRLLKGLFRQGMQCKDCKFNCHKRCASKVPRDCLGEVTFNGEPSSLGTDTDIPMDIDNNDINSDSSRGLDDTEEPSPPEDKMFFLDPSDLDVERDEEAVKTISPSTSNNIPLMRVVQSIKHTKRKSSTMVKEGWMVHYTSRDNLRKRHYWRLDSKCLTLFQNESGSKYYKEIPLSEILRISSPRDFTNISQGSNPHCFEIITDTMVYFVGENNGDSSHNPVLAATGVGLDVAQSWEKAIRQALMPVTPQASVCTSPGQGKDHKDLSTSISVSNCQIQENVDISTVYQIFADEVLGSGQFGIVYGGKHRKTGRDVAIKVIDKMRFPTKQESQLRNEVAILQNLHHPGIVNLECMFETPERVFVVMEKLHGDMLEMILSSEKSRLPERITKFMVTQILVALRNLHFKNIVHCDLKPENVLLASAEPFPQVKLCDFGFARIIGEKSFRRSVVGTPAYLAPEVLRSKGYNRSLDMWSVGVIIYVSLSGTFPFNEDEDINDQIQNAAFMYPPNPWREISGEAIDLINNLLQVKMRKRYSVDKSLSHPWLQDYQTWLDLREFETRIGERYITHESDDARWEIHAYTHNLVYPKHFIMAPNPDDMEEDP

[13] = molecular target: T4, Serine/threonine-protein kinase D3 (Homo sapiens); conditions: at 1 µM
[14] = molecular target: T5, cGMP-dependent protein kinase 1 (Homo sapiens) (UniProt Q13976); conditions: at 0.1 µM
T5 sequence (whole entry): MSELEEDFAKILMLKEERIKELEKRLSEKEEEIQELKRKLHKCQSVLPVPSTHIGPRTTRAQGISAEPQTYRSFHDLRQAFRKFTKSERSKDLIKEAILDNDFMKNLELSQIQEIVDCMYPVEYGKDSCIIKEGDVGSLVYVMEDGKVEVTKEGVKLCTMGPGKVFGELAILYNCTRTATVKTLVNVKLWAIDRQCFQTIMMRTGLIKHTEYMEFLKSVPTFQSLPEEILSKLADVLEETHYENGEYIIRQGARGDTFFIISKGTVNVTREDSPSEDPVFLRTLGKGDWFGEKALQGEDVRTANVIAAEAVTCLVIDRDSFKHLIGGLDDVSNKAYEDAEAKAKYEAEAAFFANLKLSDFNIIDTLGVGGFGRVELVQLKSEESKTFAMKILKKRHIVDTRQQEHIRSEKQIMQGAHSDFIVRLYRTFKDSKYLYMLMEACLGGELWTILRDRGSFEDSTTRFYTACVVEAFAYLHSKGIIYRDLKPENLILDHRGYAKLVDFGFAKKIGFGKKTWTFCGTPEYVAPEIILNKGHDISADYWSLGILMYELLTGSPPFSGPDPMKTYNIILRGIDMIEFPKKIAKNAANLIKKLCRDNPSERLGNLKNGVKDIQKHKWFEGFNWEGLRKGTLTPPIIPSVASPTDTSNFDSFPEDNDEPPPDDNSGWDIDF

[15] = molecular target: T5, cGMP-dependent protein kinase 1 (Homo sapiens); conditions: at 1 µM
[16] = molecular target: T6, cGMP-dependent protein kinase 2 (Homo sapiens) (UniProt Q13237); conditions: at 0.1 µM
T6 sequence (whole entry): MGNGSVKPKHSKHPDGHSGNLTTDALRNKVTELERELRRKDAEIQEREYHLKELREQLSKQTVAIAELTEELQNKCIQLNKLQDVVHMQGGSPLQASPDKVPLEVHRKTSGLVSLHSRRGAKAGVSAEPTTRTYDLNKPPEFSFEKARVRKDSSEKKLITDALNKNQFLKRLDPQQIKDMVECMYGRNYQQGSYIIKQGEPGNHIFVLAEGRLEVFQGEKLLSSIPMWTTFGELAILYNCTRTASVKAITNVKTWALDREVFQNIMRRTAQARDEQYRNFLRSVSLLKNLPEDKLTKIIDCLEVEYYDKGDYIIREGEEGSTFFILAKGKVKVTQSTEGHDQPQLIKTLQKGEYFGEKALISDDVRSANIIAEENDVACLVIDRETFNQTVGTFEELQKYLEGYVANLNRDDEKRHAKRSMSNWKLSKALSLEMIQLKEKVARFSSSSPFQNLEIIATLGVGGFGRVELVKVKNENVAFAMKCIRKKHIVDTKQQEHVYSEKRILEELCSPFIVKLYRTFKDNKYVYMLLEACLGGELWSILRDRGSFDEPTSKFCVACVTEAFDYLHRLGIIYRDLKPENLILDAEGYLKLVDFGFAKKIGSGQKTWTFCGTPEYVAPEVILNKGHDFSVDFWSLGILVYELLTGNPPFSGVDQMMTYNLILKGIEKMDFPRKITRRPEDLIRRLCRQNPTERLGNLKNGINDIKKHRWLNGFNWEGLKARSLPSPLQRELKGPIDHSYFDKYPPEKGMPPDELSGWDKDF

[17] = molecular target: T6, cGMP-dependent protein kinase 2 (Homo sapiens); conditions: at 1 µM
[18] = molecular target: T7, cAMP-dependent protein kinase catalytic subunit PRKX (Homo sapiens) (UniProt P51817); conditions: at 0.1 µM
T7 sequence (whole entry): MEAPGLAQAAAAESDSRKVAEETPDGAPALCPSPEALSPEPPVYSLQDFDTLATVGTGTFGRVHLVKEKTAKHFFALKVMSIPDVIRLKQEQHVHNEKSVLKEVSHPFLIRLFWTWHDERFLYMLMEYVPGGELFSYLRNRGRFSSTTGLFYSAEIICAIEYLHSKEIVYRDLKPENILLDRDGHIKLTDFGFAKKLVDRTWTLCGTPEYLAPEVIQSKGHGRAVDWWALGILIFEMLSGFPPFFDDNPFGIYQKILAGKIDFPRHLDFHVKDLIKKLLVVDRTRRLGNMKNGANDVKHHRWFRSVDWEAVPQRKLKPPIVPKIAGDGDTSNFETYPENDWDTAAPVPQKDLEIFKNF

[19] = molecular target: T7, cAMP-dependent protein kinase catalytic subunit PRKX (Homo sapiens); conditions: at 1 µM
[20] = molecular target: Rho-associated protein kinase 1 (Homo sapiens) (UniProt Q13464); conditions: at 0.1 µM;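 note: values are mean percent inhibition of ROCK1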
Rho-associated protein kinase 1 (Homo sapiens), sequence (Q13464 2-1354 limits assumed): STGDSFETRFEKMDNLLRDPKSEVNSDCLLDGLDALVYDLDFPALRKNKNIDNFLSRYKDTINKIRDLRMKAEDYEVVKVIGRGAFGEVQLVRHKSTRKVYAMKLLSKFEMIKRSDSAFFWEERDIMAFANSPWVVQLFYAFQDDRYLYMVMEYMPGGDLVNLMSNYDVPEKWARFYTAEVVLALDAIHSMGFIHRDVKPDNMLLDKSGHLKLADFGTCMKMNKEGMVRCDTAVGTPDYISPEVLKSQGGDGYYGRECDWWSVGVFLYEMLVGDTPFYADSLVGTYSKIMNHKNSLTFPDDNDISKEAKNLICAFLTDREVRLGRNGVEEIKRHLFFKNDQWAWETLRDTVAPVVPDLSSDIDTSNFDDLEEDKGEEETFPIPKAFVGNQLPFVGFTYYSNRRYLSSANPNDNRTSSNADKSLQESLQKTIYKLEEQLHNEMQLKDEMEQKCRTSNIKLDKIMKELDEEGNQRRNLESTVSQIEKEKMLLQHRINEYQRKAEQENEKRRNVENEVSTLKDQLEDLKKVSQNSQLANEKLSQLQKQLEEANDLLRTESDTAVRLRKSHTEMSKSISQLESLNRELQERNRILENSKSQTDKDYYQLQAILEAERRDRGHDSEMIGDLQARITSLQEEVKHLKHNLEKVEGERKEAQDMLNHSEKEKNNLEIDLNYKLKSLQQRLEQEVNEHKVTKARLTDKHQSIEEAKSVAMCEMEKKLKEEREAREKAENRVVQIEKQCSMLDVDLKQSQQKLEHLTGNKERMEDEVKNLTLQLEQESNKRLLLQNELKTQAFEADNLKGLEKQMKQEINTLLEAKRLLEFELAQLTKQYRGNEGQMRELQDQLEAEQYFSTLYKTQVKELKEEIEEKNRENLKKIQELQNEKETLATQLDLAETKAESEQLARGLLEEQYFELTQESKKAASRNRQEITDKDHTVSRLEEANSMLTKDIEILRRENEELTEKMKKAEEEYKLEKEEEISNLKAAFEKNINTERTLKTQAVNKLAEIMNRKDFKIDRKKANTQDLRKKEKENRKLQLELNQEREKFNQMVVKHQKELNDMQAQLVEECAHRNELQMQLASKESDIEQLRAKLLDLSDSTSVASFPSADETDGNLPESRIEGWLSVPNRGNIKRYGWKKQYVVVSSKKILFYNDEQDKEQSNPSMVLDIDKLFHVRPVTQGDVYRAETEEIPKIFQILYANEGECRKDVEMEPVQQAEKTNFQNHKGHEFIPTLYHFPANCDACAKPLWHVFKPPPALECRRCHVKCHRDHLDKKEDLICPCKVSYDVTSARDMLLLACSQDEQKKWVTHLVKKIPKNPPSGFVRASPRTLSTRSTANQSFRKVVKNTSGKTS

Protein kinase C theta type (Homo sapiens), sequence (Q04759 whole entry, looked up): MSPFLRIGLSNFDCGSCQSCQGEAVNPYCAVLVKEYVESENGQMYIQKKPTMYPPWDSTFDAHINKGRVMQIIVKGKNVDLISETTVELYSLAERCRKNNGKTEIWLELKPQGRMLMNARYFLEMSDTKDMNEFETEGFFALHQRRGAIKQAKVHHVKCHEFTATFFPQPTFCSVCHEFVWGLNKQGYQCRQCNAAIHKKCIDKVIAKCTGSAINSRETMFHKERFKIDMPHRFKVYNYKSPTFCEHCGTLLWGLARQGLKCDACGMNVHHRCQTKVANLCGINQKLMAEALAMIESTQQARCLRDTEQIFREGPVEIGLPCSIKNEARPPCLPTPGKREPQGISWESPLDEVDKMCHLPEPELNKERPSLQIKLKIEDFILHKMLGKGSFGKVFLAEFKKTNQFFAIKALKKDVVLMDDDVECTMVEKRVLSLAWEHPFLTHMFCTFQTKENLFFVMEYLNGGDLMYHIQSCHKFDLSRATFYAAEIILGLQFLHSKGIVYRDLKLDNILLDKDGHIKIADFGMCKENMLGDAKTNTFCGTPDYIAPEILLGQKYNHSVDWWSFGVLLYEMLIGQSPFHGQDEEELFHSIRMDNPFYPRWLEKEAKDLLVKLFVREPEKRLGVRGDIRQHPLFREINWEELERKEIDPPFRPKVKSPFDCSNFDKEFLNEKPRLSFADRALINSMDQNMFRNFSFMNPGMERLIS
Protein kinase C beta type (Homo sapiens), sequence (P05771 2-671 limits assumed): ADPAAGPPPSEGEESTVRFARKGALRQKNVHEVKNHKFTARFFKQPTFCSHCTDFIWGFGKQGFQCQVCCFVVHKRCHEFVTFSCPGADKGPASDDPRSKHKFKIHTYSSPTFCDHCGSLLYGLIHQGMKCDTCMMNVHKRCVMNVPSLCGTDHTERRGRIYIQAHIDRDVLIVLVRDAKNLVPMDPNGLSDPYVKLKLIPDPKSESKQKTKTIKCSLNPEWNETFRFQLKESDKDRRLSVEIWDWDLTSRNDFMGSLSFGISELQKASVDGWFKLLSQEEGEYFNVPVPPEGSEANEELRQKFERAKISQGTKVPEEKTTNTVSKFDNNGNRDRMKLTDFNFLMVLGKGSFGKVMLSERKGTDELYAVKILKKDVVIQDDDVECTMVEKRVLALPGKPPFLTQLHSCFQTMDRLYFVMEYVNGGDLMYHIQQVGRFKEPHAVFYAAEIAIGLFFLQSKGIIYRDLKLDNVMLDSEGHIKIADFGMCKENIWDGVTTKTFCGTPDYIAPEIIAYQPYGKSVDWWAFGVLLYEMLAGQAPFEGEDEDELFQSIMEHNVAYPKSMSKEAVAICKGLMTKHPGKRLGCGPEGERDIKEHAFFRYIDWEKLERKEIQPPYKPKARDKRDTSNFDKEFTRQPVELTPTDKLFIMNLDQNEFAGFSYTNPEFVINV

Structure (SMILES) | inhibition [1] | inhibition [2] | inhibition [3] | inhibition [4] | inhibition [5] | inhibition [6] | inhibition [7] | inhibition [8] | inhibition [9] | inhibition [10] | inhibition [11] | inhibition [12] | inhibition [13] | inhibition [14] | inhibition [15] | inhibition [16] | inhibition [17] | inhibition [18] | inhibition [19] | inhibition [20]
CN1CCC(C(=O)Nc2n[nH]c3nc(-c4ccc(O)cc4)c(Br)cc23)CC1 | 7.76% and 8.57% | 3.63% and -0.08% | 8.06% and 5.91% | 2.17% and 0.5% | 7.83% and 2.97% | 6.51% and 5.4% | 30.5% and 31.2% | 1.71% and 3.32% | 5.76% and 5.75% | 1.9% and 3.95% | 4.6% and 3.02% | 1.49% and 1.43% | 3.3% and 2.68% | 2.6% and 0.38% | 8.03% and 6.39% | 2.67% and 0.36% | 8.41% and 4.33% | 3.06% and 1.23% | 6.6% and 1.62% | 1.28% and -0.29%
CCS(=O)(=O)c1ccc(OC)c(Nc2ncc(-c3cccc(C(C)=O)c3)o2)c1 | 1.69% | 1.79% | -0.79% | 2.27% | 3.34% | 1.16% | 1.89% | 2.32% | 2.22% | 2.04% | 1% | 2.85% | 1.31% | 1.67% | 2.08% | -0.65% | 2.63% | 1.59% | 3.12% | 0.01%
